Bioassay records: PubChem BioAssay, The Scripps Research Institute Molecular Screening Center
This is a sample that favours compounds with a hit; in the whole collection about 5.7% have one here.
DAX1 inh-1 = inhibitors of DAX1 repression of SF-1 activated StAR promoter | HEK293T StAR-luciferase reporter, SF-1/DAX-1 repression relief | inhibition, % at 6.8 µM | 370,000 tested, 1.1% active | AID 652010;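 active means inhibition above the mean over all tested compounds plus 3 SD, cut at about 3.6% in these data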;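 further: higher inhibition means more luminescence from relief of DAX-1 repression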
ssDAF12 agonist = activators of S. stercoralis DAF-12 nuclear receptor; 370,000 tested, 1% active; activation, % at 6.8 µM; HEK293 ssDAF-12/GRIP1 lit1-tk-luc reporter, luminescence; % of 3 µM dafachronic acid response;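 active means activation above the mean over all tested compounds plus 3 SD, cut at about 0.9% in these data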
hgDAF12 agonist = agonists of H. glycines DAF-12 nuclear receptor; HEK293 GAL4-hgDAF12 UAS-luciferase reporter, agonist luminescence; normalized to butyrate control; activation, % at 6.8 µM; 370,000 tested, 1.8% active; AID 687014;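 active means activation above a cutoff set at the mean of all screened compounds plus 3 SD, cut at about 10% in these data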
hcDAF-12 act = H. contortus DAF-12 activation, primary screen; AID 652067; 370,000 tested, 1.4% active; HEK293 hcDAF-12 lit1-tk-luc reporter, luminescence; 0% DMSO, 100% Δ7-dafachronic acid; activation, % at 6.8 µM;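 active means activation above the mean of all tested compounds plus 3 SD, cut at about 5.5% in these data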
AHR act = activators of human aryl hydrocarbon receptor; P35869; AHR-responsive luciferase reporter cells, luminescence; activation, % at 5 µM; 320,000 tested, 2.5% active; in the data active means activation above about 47%
Target sequence (P35869 whole entry, looked up): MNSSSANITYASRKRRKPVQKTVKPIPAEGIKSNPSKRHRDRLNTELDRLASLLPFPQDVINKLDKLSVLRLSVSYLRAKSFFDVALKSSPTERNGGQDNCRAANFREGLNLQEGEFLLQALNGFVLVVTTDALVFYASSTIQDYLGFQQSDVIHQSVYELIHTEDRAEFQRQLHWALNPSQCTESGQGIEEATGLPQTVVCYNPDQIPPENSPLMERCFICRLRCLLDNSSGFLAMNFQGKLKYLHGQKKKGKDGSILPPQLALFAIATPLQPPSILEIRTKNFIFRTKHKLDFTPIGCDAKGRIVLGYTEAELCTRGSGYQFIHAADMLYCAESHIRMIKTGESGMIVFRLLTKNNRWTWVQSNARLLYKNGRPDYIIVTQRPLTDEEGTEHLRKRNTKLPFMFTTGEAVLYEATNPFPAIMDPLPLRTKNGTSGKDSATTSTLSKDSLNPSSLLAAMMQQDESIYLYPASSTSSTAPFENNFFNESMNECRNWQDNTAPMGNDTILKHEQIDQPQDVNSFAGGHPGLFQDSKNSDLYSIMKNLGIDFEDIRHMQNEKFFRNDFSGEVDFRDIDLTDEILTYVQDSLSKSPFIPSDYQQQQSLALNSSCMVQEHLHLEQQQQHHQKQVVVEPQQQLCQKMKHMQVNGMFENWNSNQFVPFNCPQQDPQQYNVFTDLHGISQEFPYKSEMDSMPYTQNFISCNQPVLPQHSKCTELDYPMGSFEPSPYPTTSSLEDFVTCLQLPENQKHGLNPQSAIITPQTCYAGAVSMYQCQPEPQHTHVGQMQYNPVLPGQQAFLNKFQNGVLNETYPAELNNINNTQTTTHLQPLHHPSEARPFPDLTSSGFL
DAX1 inh-2 = NR0B1 (DAX1) inhibition | P51843 | HEK293 Gal4-DAX1 luciferase reporter, luminescence | inhibition, % at 6.75 µM | 340,000 tested, 0.99% active | AID 504766;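 active means inhibition above the mean over all tested compounds plus 3 SD, cut at about 4.2% in these data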;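 further: inhibition shows as a rise in luminescence from relieved DAX1 repression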
Of the large screens only hits and unclear results are named; the others gave an inactive call.

CC(=O)CSc1nc2ccccc2s1	none
CSCCC(c1nc2ccccc2[nH]1)n1c(-c2ccc(C)cc2)nc2ccccc21 (stereo not drawn)	none (no result: AHR act, DAX1 inh-2)
CCOC(=O)c1sc2nc3c(cc2c1N)COC(C(C)C)C3 (stereo not drawn)	DAX1 inh-2 4.3
CC(=O)N1CCOc2cc(S(=O)(=O)NCc3ccc(F)cc3)c(C)cc21	DAX1 inh-2 5.6
CC(C(=O)NCCCc1ccccc1)c1ccc([N+](=O)[O-])cc1 (stereo not drawn)	none
O=C(NNS(=O)(=O)c1ccccc1)c1ccccc1-n1cccc1	none
COC(=O)c1cc(S(=O)(=O)C(C)C)c(S(C)=O)s1 (stereo not drawn)	none
O=S(=O)(NC(=NCCc1ccc(Cl)cc1)c1ccccc1Cl)c1cccs1	none
CC(C)(C)OC(=O)N/N=C/c1cccc([N+](=O)[O-])c1	DAX1 inh-1 4.4, hgDAF12 agonist 11
O=C(O)c1ccccc1C(=O)N1N=C2/C(=C/c3cccc([N+](=O)[O-])c3)CCCC2C1c1cccc([N+](=O)[O-])c1 (stereo not drawn)	none
Cc1nc2ccc(S(=O)(=O)NCC(=O)NCc3ccccc3Cl)cc2s1	none (no result: AHR act, DAX1 inh-2)
CCCC(C)C(=O)Nc1nc(C)c(-c2csc(Nc3cc(OC)ccc3OC)n2)s1 (stereo not drawn)	AHR act 74
CC(NCc1cc(Br)ccc1OCC(N)=O)C12CC3CC(CC(C3)C1)C2 (stereo not drawn)	none
S=C(c1ccc(-c2cccc(Cl)c2)o1)N1CCOCC1	hgDAF12 agonist 13.1
Brc1ccc(-c2csc(N3CCNCC3)n2)cc1	none (no result: DAX1 inh-1, AHR act, DAX1 inh-2)
CN1CC=C2C(C#N)=C(N)C(C#N)(C#N)[C@H](c3cccs3)[C@H]2C1	none (no result: DAX1 inh-1, ssDAF12 agonist, hgDAF12 agonist, hcDAF-12 act)
CC1CCCN(C(=O)c2cc3c(=O)n4ccccc4nc3s2)C1 (stereo not drawn)	none
Cc1nnc(N/N=C/c2ccc(-c3ccc(Br)cc3)o2)n1N	AHR act 49
CC(Oc1ccccc1Cl)C(=O)Nc1ccc(S(=O)(=O)N2CCN(C)CC2)cc1 (stereo not drawn)	none (no result: AHR act)
COc1ccc(C2/C(=C(/O)c3ccc(C)cc3)C(=O)C(=O)N2C)c(OC)c1 (stereo not drawn)	none
O[C@H]1C[C@H](c2ccccc2)N(CC2CCCCC2)C[C@@H]1n1cc(C2CC2)nn1	DAX1 inh-1 3.7 (no result: AHR act)
COc1ccc(C2CC(=O)c3cnc(N4CCc5ccccc54)nc3C2)c(OC)c1 (stereo not drawn)	none (no result: DAX1 inh-1, ssDAF12 agonist, hgDAF12 agonist, hcDAF-12 act, DAX1 inh-2)
CCCCN(C(=O)c1cccc(S(=O)(=O)N2CCN(C)CC2)c1)c1c(N)n(CCC)c(=O)[nH]c1=O	none
Cc1ccc(/C=N/NC(=O)c2csc(C)c2)o1	none
CN(N)c1nc(-c2ccccc2)cc(-c2ccccc2)n1	AHR act 66
Cc1sc2ncnc(NC(C)C(=O)O)c2c1C (stereo not drawn)	DAX1 inh-2 5.3
COc1cccc(NC(=O)C(=O)NCCC2CCCCN2S(=O)(=O)c2cccs2)c1 (stereo not drawn)	DAX1 inh-1 4.1
CSc1nc(COC(=O)NC(C)C)c(COC(=O)NC(C)C)n1Cc1ccccc1	none (no result: AHR act, DAX1 inh-2)
Cc1ccc(-c2[nH]ncc2/C=N/n2c(COc3ccccc3C)nc3ccccc3c2=O)cc1	hgDAF12 agonist 12.9
COc1cccc(NC(=O)N2CCOCC2)c1	none
CC(=O)Nc1ccc(-c2nc3cc(Cl)ccc3o2)cc1	hgDAF12 agonist 11, DAX1 inh-2 5.5
O=C(COc1ccc2c(c1)OCO2)NCc1cccs1	AHR act 48.5
COc1ccc2[nH]c3c(NCc4ccco4)ncnc3c2c1	AHR act 71.2 (no result: DAX1 inh-1, ssDAF12 agonist, hgDAF12 agonist, hcDAF-12 act, DAX1 inh-2)
Cc1cc(C)[n+](Cc2ccccc2)cc1C(N)=O	none
N#C/C(=C\c1ccc2c(c1)OCO2)C(N)=S	none (no result: DAX1 inh-2)
O=C1C2CCCN2C(c2ccccc2F)N1c1ccc(Cl)cc1 (stereo not drawn)	AHR act 52
COc1cc2c(cc1NC(=O)CSc1ccccc1)oc1ccccc12	none
O=c1oc2ccc(Cl)cc2cc1-c1ccccc1	none
CCOC(=O)C1(Cc2ccccc2C)CCCN(Cc2cc(OC)c(O)c(OC)c2)C1 (stereo not drawn)	none
CC1(c2ccc(Cl)cc2)NC(=O)N(CN2CCOCC2)C1=O (stereo not drawn)	none
Cc1cc(NC(=O)c2c([N+](=O)[O-])c(C)nn2C)no1	AHR act 70
COC(=O)C1=C(C)N(Cc2ccc(C(F)(F)F)cc2)C(=NCc2ccc(C(F)(F)F)cc2)NC1c1cccc(F)c1 (stereo not drawn)	none (no result: AHR act, DAX1 inh-2)
O=c1c2c3c(sc2nc2n1CCCCC2)CCC3	none
COc1ccc(OCc2cc(C(=O)NC(C)Cc3ccccn3)no2)c(Cl)c1 (stereo not drawn)	none
Cn1c(C(=O)O)cc2cc(F)ccc21	AHR act 54
Cn1ccc(NC(=O)c2ccc([N+](=O)[O-])cc2)n1	DAX1 inh-2 7.0
O=C(Nc1ccc(Cl)cc1)c1ccc(OCC2CCCO2)cc1 (stereo not drawn)	hgDAF12 agonist 12.6
Cc1nc(CSc2nnc(C)s2)cs1	DAX1 inh-2 4.7
O=C(CCNC(=O)c1ccccc1Cl)Nc1ccncc1	none
Cc1ccccc1/C(N)=N/OC(=O)c1cccs1	none
CCCCc1nc(SCC(=O)N2CCCC2)c2c(=O)n(C)c(=O)n(C)c2n1	none
O=C(c1ccco1)N1CCN(C2CN(Cc3cn(Cc4ccccc4C(F)(F)F)nn3)S(=O)(=O)C2)CC1 (stereo not drawn)	none (no result: AHR act, DAX1 inh-2)
CC(=O)Nc1ccc(NC(=O)Nc2cccc3ccccc23)cc1	none
CC(C)c1ccc(/C=C/C(=O)N2CCOCC2)cc1	ssDAF12 agonist 0.9, DAX1 inh-2 6.2 (no result: AHR act)
CCOC(=O)N1CCN(C(=O)COc2cc(=O)n(CC)c3ccccc23)CC1	DAX1 inh-2 8.2
Cc1cccc(C2NC(=O)c3c(sc(C)c3C)N2)c1O (stereo not drawn)	ssDAF12 agonist 1.4
COc1ccccc1NC(=S)N1CCC(C(=O)c2ccc(F)cc2)CC1	DAX1 inh-2 5.6
[O-][N+](=C(c1ccccc1)c1ccccc1)c1ccccc1	ssDAF12 agonist 0.9 (no result: AHR act)
CC(C)(C)c1ccc(C(=O)N/C(N)=N/c2nc3ccccc3o2)cc1	none (no result: DAX1 inh-1, ssDAF12 agonist, hgDAF12 agonist, hcDAF-12 act)
O=C(/C=C/Nc1ccc(F)cc1Br)c1ccccc1	AHR act 51.1
CC(=O)Nc1c(C(=O)O)[nH]c2ccccc12	hcDAF-12 act 6.1
Cc1nc(SCc2nc3ccccc3[nH]2)c2oc3cc(Br)ccc3c2n1	AHR act 77.1
COCCNC(=O)C(OC(=O)CC1Sc2ccccc2NC1=O)c1ccccc1 (stereo not drawn)	none
O=S(=O)(NC1CCSc2ccccc21)c1ccc(Cl)nc1 (stereo not drawn)	none
O=C(/C=C/Nc1ccccc1)c1ccccc1	DAX1 inh-1 3.8, hgDAF12 agonist 11.1, hcDAF-12 act 6.5
O=C(O)c1cc(-c2ccc(/C=N/Nc3ccc(Cl)cc3)o2)ccc1Cl	AHR act 71
NC(=O)c1c(/N=C/c2cccs2)sc2c1CCCC2	AHR act 70 (no result: DAX1 inh-2)
CCOC(=O)c1ccc(N/C=C/C(=O)c2ccccc2)cc1	hgDAF12 agonist 12.0
CCOC(=O)Cc1cc(-c2ccc(F)cc2)nc2ccc3ccccc3c12	AHR act 61
